# Among all 5,500 compounds or so, about 2,000 (36%) were called active. Roughly 18% stayed inconclusive and do not appear here. The list shows a part of the results. Values without a mark were called inactive. Cut-off read from the data, not from the text of the source: active = normalized growth mostly below about 0.91 (no sharp cut-off); inconclusive = no clear call, values can overlap the other calls; inactive = mostly above about 0.92.
# Experiment: chemical genetic growth profiling, strain panel (AID 1159580);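 note: tested at 20 µM; growth read once vehicle control cultures reached saturation at 30 °C; 1 = growth at the plate median or of vehicle wells; lower values mean less growth of the strain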
# Conditions: S. cerevisiae deletion strains, growth OD
# [1] = locus YAR019C, strain CDC15, stronger effect = lower value
# [2] = locus YBL105C, strain PKC1, stronger effect = lower value
# [3] = locus YBR135W, strain CKS1, stronger effect = lower value
# [4] = locus YBR136W, strain MEC1, stronger effect = lower value
# [5] = locus YBR160W, strain CDC28, stronger effect = lower value
# [6] = locus YDL017W, strain CDC7, stronger effect = lower value
# [7] = locus YDL028C, strain MPS1, stronger effect = lower value
# [8] = locus YDL101C, strain DUN1, stronger effect = lower value
# [9] = locus YDL108W, strain KIN28, stronger effect = lower value
# [10] = locus YDL132W, strain cdc53, stronger effect = lower value
# [11] = locus YDL214C, strain PRR2, stronger effect = lower value
# [12] = locus YDR052C, strain DBF4, stronger effect = lower value
# [13] = locus YDR054C, strain cdc34, stronger effect = lower value
# [14] = locus YDR226W, strain ADK1, stronger effect = lower value
# [15] = locus YDR477W, strain SNF1, stronger effect = lower value
# [16] = locus YER123W, strain YCK3, stronger effect = lower value
# [17] = locus YER133W, strain GLC7, stronger effect = lower value
# [18] = locus YFL009W, strain cdc4, stronger effect = lower value
# [19] = locus YFL029C, strain CAK1, stronger effect = lower value
# [20] = locus YFR003C, strain YPI1, stronger effect = lower value
# [21] = locus YFR019W, strain FAB1, stronger effect = lower value
# [22] = locus YFR028C, strain CDC14, stronger effect = lower value
# [23] = locus YGR040W, strain KSS1, stronger effect = lower value
# [24] = locus YGR052W, strain FMP48, stronger effect = lower value
# [25] = locus YGR092W, strain DBF2, stronger effect = lower value
# [26] = locus YHR030C, strain SLT2, stronger effect = lower value
# [27] = locus YHR079C, strain IRE1, stronger effect = lower value
# [28] = locus YHR082C, strain KSP1, stronger effect = lower value
# [29] = locus YHR205W, strain SCH9, stronger effect = lower value
# [30] = locus YIL147C, strain SLN1, stronger effect = lower value
# [31] = locus YJL095W, strain BCK1, stronger effect = lower value
# [32] = locus YJL128C, strain PBS2, stronger effect = lower value
# [33] = locus YJL157C, strain FAR1, stronger effect = lower value
# [34] = locus YJR016C, strain ILV3, stronger effect = lower value
# [35] = locus YJR066W, strain TOR1 (second series), stronger effect = lower value
# [36] = locus YJR066W, strain TOR1, stronger effect = lower value
# [37] = locus YKL048C, strain ELM1, stronger effect = lower value
# [38] = locus YKL067W, strain YNK1, stronger effect = lower value
# [39] = locus YKL101W, strain HSL1, stronger effect = lower value
# [40] = locus YKL193C, strain SDS22, stronger effect = lower value
# [41] = locus YKL203C, strain TOR2, stronger effect = lower value
# [42] = locus YLR113W, strain HOG1, stronger effect = lower value
# [43] = locus YLR133W, strain CKI1, stronger effect = lower value
# [44] = locus YLR403W, strain SFP1, stronger effect = lower value
# [45] = locus YML070W, strain DAK1, stronger effect = lower value
# [46] = locus YMR001C, strain CDC5, stronger effect = lower value
# [47] = locus YMR205C, strain PFK2 (second series), stronger effect = lower value
# [48] = locus YMR277W, strain FCP1, stronger effect = lower value
# [49] = locus YNL006W, strain LST8, stronger effect = lower value
# [50] = locus YNL020C, strain ARK1, stronger effect = lower value
# [51] = locus YNL161W, strain CBK1, stronger effect = lower value
# [52] = locus YNL183C, strain NPR1, stronger effect = lower value
# [53] = locus YNL207W, strain RIO2, stronger effect = lower value
# [54] = locus YNL222W, strain SSU72, stronger effect = lower value
# [55] = locus YNL307C, strain MCK1 (second series), stronger effect = lower value
# [56] = locus YOL078W, strain AVO1, stronger effect = lower value
# [57] = locus YOL136C, strain PFK27, stronger effect = lower value
# [58] = locus YOR061W, strain CKA2, stronger effect = lower value
# [59] = locus YOR119C, strain RIO1, stronger effect = lower value
# [60] = locus YOR231W, strain MKK1, stronger effect = lower value
# [61] = locus YOR329C, strain SCD5, stronger effect = lower value
# [62] = locus YPL031C, strain PHO85, stronger effect = lower value
# [63] = locus YPL153C, strain RAD53, stronger effect = lower value
# [64] = locus YPL204W, strain HRR25, stronger effect = lower value
# [65] = locus YPL209C, strain IPL1, stronger effect = lower value
# [66] = locus YPL256C, strain CLN2, stronger effect = lower value
# [67] = locus YPR025C, strain CCL1, stronger effect = lower value
# [68] = locus YPR106W, strain ISR1, stronger effect = lower value
# [69] = locus YPR111W, strain DBF20, stronger effect = lower value
# [70] = strain NNK1, stronger effect = lower value
# [71] = strain TSCII, stronger effect = lower value
smiles,measurement,setting,value
CCCc1cnc(N2CCN(CC(=O)N(c3ccccc3)C3CCCCC3)CC2)nc1,normalized growth,[1],0.995
same,normalized growth,[2],0.985
same,normalized growth,[3],0.992
same,normalized growth,[4],0.985
same,normalized growth,[5],0.984
same,normalized growth,[6],0.991
same,normalized growth,[7],0.997
same,normalized growth,[8],0.986
same,normalized growth,[9],0.99
same,normalized growth,[10],0.992
same,normalized growth,[11],0.997
same,normalized growth,[12],0.989
same,normalized growth,[13],0.974
same,normalized growth,[14],0.985
same,normalized growth,[15],0.999
same,normalized growth,[16],0.997
same,normalized growth,[17],1
same,normalized growth,[18],0.989
same,normalized growth,[19],0.993
same,normalized growth,[20],0.988
same,normalized growth,[21],1
same,normalized growth,[22],0.999
same,normalized growth,[23],0.985
same,normalized growth,[24],1.09
same,normalized growth,[25],1
same,normalized growth,[26],1.05
same,normalized growth,[27],1.03
same,normalized growth,[28],1.09
same,normalized growth,[29],0.97
same,normalized growth,[30],0.99
same,normalized growth,[31],1.05
same,normalized growth,[32],0.985
same,normalized growth,[33],0.981
same,normalized growth,[34],1
same,normalized growth,[35],0.995
same,normalized growth,[36],1.07
same,normalized growth,[37],0.969
same,normalized growth,[38],1
same,normalized growth,[39],0.993
same,normalized growth,[40],0.99
same,normalized growth,[41],1.05
same,normalized growth,[42],0.949
same,normalized growth,[43],0.997
same,normalized growth,[44],0.977
same,normalized growth,[45],1.03
same,normalized growth,[46],0.991
same,normalized growth,[47],1.01
same,normalized growth,[48],0.994
same,normalized growth,[49],0.988
same,normalized growth,[50],0.997
same,normalized growth,[51],0.99
same,normalized growth,[52],1.04
same,normalized growth,[53],0.997
same,normalized growth,[54],0.995
same,normalized growth,[55],1
same,normalized growth,[56],0.994
same,normalized growth,[57],0.985
same,normalized growth,[58],1.01
same,normalized growth,[59],1.04
same,normalized growth,[60],0.992
same,normalized growth,[61],0.986
same,normalized growth,[62],1
same,normalized growth,[63],0.998
same,normalized growth,[64],0.981
same,normalized growth,[65],0.98
same,normalized growth,[66],0.968
same,normalized growth,[67],0.99
same,normalized growth,[68],0.979
same,normalized growth,[69],0.976
same,normalized growth,[70],0.99
same,normalized growth,[71],0.992
Cc1ccc2c(c1)CCCN2CC(=O)N(c1ccccc1)C1CCCCC1,normalized growth,[1],0.989
same,normalized growth,[2],0.978
same,normalized growth,[3],0.986
same,normalized growth,[4],0.986
same,normalized growth,[5],0.978
same,normalized growth,[6],0.982
same,normalized growth,[7],0.994
same,normalized growth,[8],0.984
same,normalized growth,[9],0.986
same,normalized growth,[10],0.987
same,normalized growth,[11],0.943
same,normalized growth,[12],0.991
same,normalized growth,[13],0.975
same,normalized growth,[14],0.992
same,normalized growth,[15],0.951
same,normalized growth,[16],0.928
same,normalized growth,[17],0.951
same,normalized growth,[18],0.989
same,normalized growth,[19],0.986
same,normalized growth,[20],0.986
same,normalized growth,[21],0.961
same,normalized growth,[22],0.976
same,normalized growth,[23],0.923
same,normalized growth,[24],0.994
same,normalized growth,[25],0.948
same,normalized growth,[26],0.966
same,normalized growth,[27],0.965
same,normalized growth,[28],0.991
same,normalized growth,[29],0.991
same,normalized growth,[30],0.991
same,normalized growth,[31],0.965
same,normalized growth,[32],0.932
same,normalized growth,[33],0.944
same,normalized growth,[34],0.985
same,normalized growth,[35],0.928
same,normalized growth,[36],0.999
same,normalized growth,[37],0.945
same,normalized growth,[38],0.946
same,normalized growth,[39],0.912
same,normalized growth,[40],0.974
same,normalized growth,[41],0.999
same,normalized growth,[42],0.836 (active)
same,normalized growth,[43],0.937
same,normalized growth,[44],0.935
same,normalized growth,[45],0.912
same,normalized growth,[46],0.991
same,normalized growth,[47],0.955
same,normalized growth,[48],0.99
same,normalized growth,[49],0.992
same,normalized growth,[50],0.943
same,normalized growth,[51],0.983
same,normalized growth,[52],0.941
same,normalized growth,[53],0.98
same,normalized growth,[54],0.983
same,normalized growth,[55],0.948
same,normalized growth,[56],0.99
same,normalized growth,[57],0.925
same,normalized growth,[58],0.956
same,normalized growth,[59],1
same,normalized growth,[60],0.907
same,normalized growth,[61],0.995
same,normalized growth,[62],0.95
same,normalized growth,[63],0.936
same,normalized growth,[64],0.957
same,normalized growth,[65],0.98
same,normalized growth,[66],0.884
same,normalized growth,[67],0.991
same,normalized growth,[68],0.97
same,normalized growth,[69],0.964
same,normalized growth,[70],0.973
same,normalized growth,[71],0.987
